# A selection: hits, their analogues and other compounds. The true share with any hit is near 10%.
# p97 inhibitor: inhibitors of human p97 ATPase; P55072; recombinant p97 ATPase, Kinase-Glo ATP luminescence, 3 h; inhibition, % at 8 µM; 220,000 compounds, 0.42% hits; AID 1481; in the data active = inhibition above about 15%;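 note: 0% = DMSO vehicle and 100% = wells lacking enzyme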
# INS promoter inh: TRM-6 insulin promoter activity inhibition | TRM-6 cells (human fetal islet line), insulin promoter-eGFP reporter, imaging; reporter expression induced with tamoxifen | inhibition, % at 2 µM | 130,000 compounds, 0.9% hits | AID 1273;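 active = inhibition above the mean plus 3 SD, with well images judged a real hit on visual review, cut at about 60% in these data, passing the limit was not always enough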
# L major viab: Leishmania major promastigote growth inhibition | Leishmania major promastigotes, resazurin fluorescence viability | inhibition, % at 10 µM | 200,000 compounds, 9% hits | AID 1063; in the data active = inhibition above about 50%;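 note: promastigotes grown with compound for 44 hours at 28 °C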
# bCat KO growth: beta-catenin-lacking colon tumor cell growth suppression | HCT116 beta-catenin knockout viability, CellTiter-Glo, 60 h; active compounds read low | viability, % at 10 µM | 140,000 compounds, 1.5% hits;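 active = viability at or under a set limit, the compound median less 4 SD, cut at about 6% in these data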;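 note: 0% = Hyamine 1622 control at 20 µM and 100% = untreated cell control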
# HCT116 PTEN-null: growth suppressors of cells with PTEN tumor suppressor deletion; HCT116 PTEN-null viability, CellTiter-Glo, 60 h; active compounds read low; 140,000 compounds, 1.2% hits; viability, % at 10 µM;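 active = viability at or below a set limit, 4 SD under the median of all tested compounds, cut at about 3.7% in these data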;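 note: PTEN knockout HCT116 line with beta catenin targeted HCT116 as companion control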
# ROMK mod: modulates human ROMK potassium channel activity; P48048; B-score at 10 µM; 130,000 compounds, 2% hits; Tet-inducible ROMK, thallium flux fluorescence; actives lie on both sides;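 active = signal ratio slope over the read window, or its plate-corrected B-score, at least 3 SD from the plate mean, either direction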;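 note: B-score of the F/F0 ratio slope over 7 to 12 s after thallium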
# Target sequence (P48048 whole entry, looked up): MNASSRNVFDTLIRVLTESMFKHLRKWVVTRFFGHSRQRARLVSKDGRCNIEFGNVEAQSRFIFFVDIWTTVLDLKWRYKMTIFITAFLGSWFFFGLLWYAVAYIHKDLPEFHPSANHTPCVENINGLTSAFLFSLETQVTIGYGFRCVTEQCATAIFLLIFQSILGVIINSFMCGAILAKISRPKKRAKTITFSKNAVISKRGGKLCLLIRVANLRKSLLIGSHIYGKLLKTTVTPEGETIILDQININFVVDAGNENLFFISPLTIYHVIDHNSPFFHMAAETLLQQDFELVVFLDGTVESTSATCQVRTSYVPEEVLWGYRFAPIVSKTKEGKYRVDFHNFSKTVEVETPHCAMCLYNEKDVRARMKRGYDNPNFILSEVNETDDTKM
# An asterisk follows results filed as active; nt = not tested or not shown.
SMILES,p97 inhibitor,INS promoter inh,L major viab,bCat KO growth,HCT116 PTEN-null,ROMK mod
O=C(O)[C@H](Cc1ccccc1)NC(=O)N1CCN(c2cccc(C(F)(F)F)c2)CC1,-0.3,nt,nt,nt,nt,nt
Cc1ccccc1OCC(O)CN1CCN(C)CC1 (stereo unspecified),0.3,nt,-11.8,nt,nt,0.799
COc1cc(/C=C/C(=O)O)cc(S(=O)(=O)N(CC(C)C)CC(C)C)c1OC,2.7,63.6,-8.2,nt,nt,0.728
CC(=O)Nc1ccc(NC(=O)c2ccccc2S(=O)(=O)c2ccc([N+](=O)[O-])cc2)cc1,2.3,nt,-4.2,nt,nt,0.673
Cc1ccc(-c2csc(=Nc3cccnc3)n2CCCn2ccnc2)cc1C,0.4,46.4,94.8*,50.7,43.9,-1.09
COc1ccc(NC(=O)Cn2ncc(Cl)c(Cl)c2=O)cc1S(=O)(=O)N1CCOCC1,6.0,-14.3,86.5*,0.9*,0.6*,1.05
O=C(CS(=O)(=O)Cc1ccccc1)N1CCN(Cc2ccc3c(c2)OCO3)CC1,-5.4,-4.5,69.0*,90.0,88.6,nt
Cn1c(Cl)c(/C=N/OC(=O)c2ccccc2Cl)c2ccccc21,3.9,-233.3,-9.6,94.7,111.5,nt
Cc1nnc(SCC(=O)c2cc(C)n(-c3c(C)n(C)n(-c4ccccc4)c3=O)c2C)s1,5.5,nt,-8.6,100.2,99.6,nt
Cc1ccc(N2CCC(N3CCN(C4CCCCC4)C(CCO)C3)CC2)cc1 (stereo unspecified),-3.8,nt,53.5*,nt,nt,-0.618
O=C(CSc1nnc(COc2ccc(Cl)cc2)o1)N1CCOCC1,1.9,nt,-1.0,nt,nt,0.329
COc1cc(/C=C(\C#N)c2ccccn2)ccc1OCC(=O)Nc1ccc(Br)cc1,0.4,-6.7,3.4,5.4*,5.0,-0.469
CCOC(=O)C(C(=O)Nc1ccc(C)cc1)C1CCCCC1 (stereo unspecified),-3.4,12.5,3.0,87.2,74.5,2.41
COc1ccc(/C=C2\CCCC(C(=O)C(F)(F)F)=C2O)cc1,-7.1,-31.0,15.2,81.9,88.1,-2.57
CN(C)CCCNC(=O)/C(=C\c1ccc(-c2cccc([N+](=O)[O-])c2)o1)NC(=O)c1ccccc1,2.8,nt,0.3,nt,nt,-1.77
CCOC(=O)N1CCC(N2CCN(Cc3ccccc3)C(CCO)C2)CC1 (stereo unspecified),-0.3,21.4,50.1*,nt,nt,0.244
CCOc1ccc(-c2nnc(-c3ccccc3)o2)cc1,-9.5,68.8,-3.5,89.6,86.4,nt
CCCCCCC(=O)N=Nc1c(O)[nH]c2ccc([N+](=O)[O-])cc12,-3.4,14.8,78.2*,97.0,84.0,0.501
COc1ccc(OC)c(S(=O)(=O)N2CCc3ccccc32)c1,-0.1,19.4,95.3*,86.0,83.0,nt
O=C1N(c2cccc(Cl)c2)C(c2ccc(Cl)cc2)N2CCCN12 (stereo unspecified),4.7,11.8,4.4,66.0,62.0,-1.01
COc1ccc(CN(C(=O)c2oc3ccccc3c2C)C2CCS(=O)(=O)C2)cc1 (stereo unspecified),0.8,-40.7,54.2*,88.7,94.3,nt
CCCCN(C)C1=Nc2cccc3cccc1c23,3.2,75.3*,56.9*,46.7,36.1,-1.3
O=C1OCC(CO)(CO)N=C1NNc1cc(Cl)ccc1Cl,3.0,-32.1,97.3*,97.1,97.9,0.254
Cc1cc(/C=C(\C#N)C(=O)Nc2ccc(Cl)cc2)c(C)n1-c1ccc(N2CCOCC2)c([N+](=O)[O-])c1,-1.4,50.0,100.1*,66.1,77.5,-0.672
COc1ccc(C(=O)C2CCCN(C3Cc4ccccc4C3)C2)cc1OC (stereo unspecified),-1.6,28.6,92.8*,nt,nt,nt
SMILES,p97 inhibitor,INS promoter inh,L major viab,bCat KO growth,HCT116 PTEN-null,ROMK mod
COc1ccc(-c2nnc(SCC(=O)Nc3sc4c(c3C#N)CCCC4)n2-c2ccccc2)cc1,1.2,-230.8,-3.3,3.9*,1.7*,nt
Fc1ccccc1Nc1nc2c(s1)CCc1ccccc1-2,0.0,0.0,8.9,68.8,76.8,nt
Cc1cc(-c2n[nH]c(=S)n2/N=C/c2cccc([N+](=O)[O-])c2)n[nH]1,6.0,11.1,50.5*,90.1,93.7,-0.0349
Cc1ccc(OCc2ccc(C(=O)Nc3c(C)nn(Cc4c(F)c(F)c(F)c(F)c4F)c3C)o2)c([N+](=O)[O-])c1,-9.3,nt,91.6*,41.4,45.7,nt
COc1ccc(S(=O)(=O)Nc2ccccc2C(=O)NC(C)(C)C)cc1OC,-5.6,nt,-8.4,97.3,94.6,0.573
O=C(/C=C/c1cc(Br)ccc1O)c1ccco1,4.0,nt,nt,nt,nt,nt
CCOc1ccc(NC(=O)COC(=O)C23CC4CC(CC(C4)C2)C3)c([N+](=O)[O-])c1,-6.2,12.5,-2.1,75.5,79.4,1.12
O=c1c2sc3nc(N4CCOCC4)c4c(c3c2ncn1-c1ccccc1)CCCC4,-2.8,nt,40.4,nt,nt,-0.308
CCOc1cc(S(=O)(=O)Nc2cc(C)cc(C)c2)ccc1Cl,-0.2,14.3,95.7*,76.7,68.4,0.4
O=C(N/N=C/c1ccccn1)c1ccc(Br)cc1,1.2,nt,96.7*,3.6*,3.6*,nt
COc1cc(CNCc2ccccn2)ccc1OCc1c(Cl)cccc1Cl,-4.1,nt,100.2*,51.1,56.0,nt
COc1cnn(-c2ccc(F)cc2)c(=O)c1Br,0.5,-44.4,-8.3,nt,nt,0.565
C#CCOCCOCCOCCNc1nc(N2CCN(C(=O)[C@H]([C@@H](C)CC)n3cc([C@@H](N)Cc4ccc(O)cc4)nn3)CC2)nc(N2CCN(C(=O)[C@H](Cc3cc4ccccc4[nH]3)n3cc([C@@H](N)C(C)CC)nn3)CC2)n1 (stereo partly specified),9.1,nt,-1.7,nt,nt,nt
COc1ccc(C(=O)N2CCOCC2)cc1S(=O)(=O)N1CCCc2ccccc21,-0.6,-38.9,-0.3,nt,nt,-0.00247
COc1cccc(Sc2ccccc2CN(C)C)c1,0.5,28.6,6.4,82.8,85.9,0.051
CCSc1nc(C)nc2sc(C)c(C)c12,1.6,nt,nt,nt,nt,nt
Cn1ncc(N=Cc2ccc([N+](=O)[O-])cc2)c1C(=O)N1CCOCC1,0.1,-7.1,-6.2,92.5,98.9,-0.744
Cc1nc2c(-c3ccccc3)c(C)nn2c(C)c1CCC(=O)NC(C)CCc1ccco1 (stereo unspecified),-5.3,nt,100.0*,94.3,105.5,nt
O=C(CCC1CCCN(Cc2ccc3c(c2)CCO3)C1)NCc1ccc(F)c(F)c1 (stereo unspecified),2.8,50.0,98.7*,nt,nt,-1.96
Cc1cc(C(=O)N/N=C2\CC(=O)c3ccccc32)c(C)n1-c1ccccc1,2.1,35.3,97.7*,nt,nt,-0.148
COCc1cc(CN2CCCC(C(=O)c3cccc(C(F)(F)F)c3)C2)ccc1OC (stereo unspecified),-1.8,nt,91.6*,nt,nt,-0.374
COc1ccc(NC(=O)c2cccc(-n3c(C)ccc3C)c2)c(OC)c1,4.4,25.9,63.2*,13.9,11.7,-0.191
COc1ccc(C2CC(=O)c3cnn(-c4nc(C)cc(C)n4)c3C2)cc1OC (stereo unspecified),-12.7,nt,nt,nt,nt,nt
CCC(CC)C(=O)c1c[nH]c(C(=O)N2CCN(c3ccccc3)CC2)c1,-4.5,-23.1,-5.1,nt,nt,0.408
C=CCn1c(=O)c2ccc(C(=O)NCc3ccccc3)cc2n(Cc2ccc(C)cc2)c1=O,12.4,20.0,7.7,86.0,79.9,0.781
O=C(CSc1cc(Cl)ccc1Cl)NC1CCCc2ccccc21 (stereo unspecified),4.9,-37.8,56.8*,87.4,76.6,nt
Cc1n[nH]c(C)c1S(=O)(=O)N1CCCC(C(=O)N2CCN(c3ccc(Cl)cc3)CC2)C1 (stereo unspecified),2.1,nt,51.7*,61.6,53.9,nt
CC(=O)Nc1nc(C2CC2)cc(-c2ccccc2)c1C#N,8.7,-6.2,11.4,nt,nt,-1.08

# High-throughput results from PubChem BioAssay.
